# Results from PMC4552634, “A New Set of Chemical Starting Points with Plasmodium falciparum Transmission-Blocking Potential for Antimalarial Drug Discovery” (PLoS ONE, 2015).
# The campaign covered roughly 13,000 compounds. About 3,200 (25%) showed an effect of 50% or more. This is one part of the list.
# System: P. falciparum stage V gametocytes
# Parameters: BacTiter-Glo ATP luminescence viability of purified stage V gametocytes in 384-well plates, per cent inhibition versus DMSO
# Conditions: 48 h, 5 µM; inhibitor
row,Structure (SMILES),% Inhibition
1,CCCNCc1ccc(-c2ccc(CN(CC3CCCO3)C(=O)C3CC(=O)c4ccccc43)cc2)nc1 (stereo not drawn) [TCMDC-141533],69.47%
2,CC(C)CN1C(=O)c2ccc(C(=O)Nc3nccs3)cc2C1=O [TCMDC-125773],-2.752%
3,O=C(C=Cc1ccc(Cl)c(Cl)c1)NCCCCCN1CCCC(CCCNS(=O)(=O)c2ccc(Br)cc2)C1 (stereo not drawn) [TCMDC-139592],37.84%
4,CCCN(c1ccc(O)c(CN2CCCCC2)c1)c1ccc([N+](=O)[O-])cn1 [TCMDC-137486],15.96%
5,CS(=O)(=O)c1ccc2c(c1)CCN(CCC1CCC(NC(=O)C(=Cc3cccc(C#N)c3)c3ccc(-c4ccccc4)cc3)CC1)CC2 (stereo not drawn) [TCMDC-141427],78.58%
6,CCN(CC)c1ccc(C(c2ccc(N(CC)CC)cc2)c2ccc([N+](=O)[O-])cc2)cc1 [TCMDC-131286],-67.18%
7,O=S(=O)(NCCN1CCCC1)c1ccc(-c2ccc(CN3Cc4ccccc4C3)cc2)s1 [TCMDC-132286],9.199%
8,COc1ccc2nc3cc(Cl)ccc3c(NCCCCN)c2c1 [TCMDC-137526],92.71%
9,CCN(CCCN1CCCCC1)c1cc(C)nc(Nc2ccc(C)c(C)c2)n1 [TCMDC-132440],22.96%
10,Cc1[nH]c(C)c(-c2ccc(-c3cccc(Cl)c3)nc2)c(=O)c1Br [TCMDC-136160],67.06%
11,CCOCc1cn(CC(=O)c2ccc(-c3ccccc3)cc2)c(C)nc1=N [TCMDC-124243],-19.83%
12,COc1cc(NC(=O)N2CCOC(CCN3CCC(c4ccccc4)CC3)(c3ccc(Cl)c(Cl)c3)C2)cc(OC)c1OC (stereo not shown) [TCMDC-135349],-27.1%
13,CON=C1CCC(Cn2ccnc2)(c2ccc(Cl)cc2Cl)CC1 (stereo not shown) [TCMDC-132070],-6.365%
14,Cc1cc(O)cc2c(C3CCN(CC4CCC(NC(=O)/C=C/c5ccccc5Cl)CC4)CC3)c[nH]c12 (stereo not drawn) [TCMDC-139924],-46.01%
15,CC(C)C[C@@H](/C=N/N1CCOC1=O)NC(=O)[C@H](CC(C)C)NC(=O)c1ccc(OCCN2CCOCC2)cc1 [TCMDC-136170],-12.99%
16,N#Cc1cccc(NC(=O)Nc2ccc(-c3ccc(-c4nc5ccc(C(F)(F)F)cc5[nH]4)cc3)cc2)c1 [TCMDC-133190],-5.798%
17,COc1ccccc1N1CCN(Cc2cc(C(C)C)c(C)cc2O)CC1 [TCMDC-124541],-1.392%
18,Clc1ccc(Nc2nc(-c3ccccn3)cs2)nc1 [TCMDC-123885],114%
19,O=C(Nc1ccc(OC2CCN(Cc3ccsc3)C2)c(Cl)c1)c1ccc2ncccc2c1 (stereo not shown) [TCMDC-133951],-25.76%
20,COc1ccccc1Cc1nc2ccccc2nc1SCC(=O)Nc1cccc(C(F)(F)F)c1 [TCMDC-123879],0.3581%
21,c1ccc(Cn2nnnc2-c2cccc(Nc3ccnc4cc(-c5nccs5)ccc34)c2)cc1 [TCMDC-138337],1.923%
22,O=C(/C=C/c1ccccc1Cl)NC1CCC(CN2C3CCC2CC(c2c[nH]c4ccccc24)C3)CC1 (stereo not drawn) [TCMDC-139931],92.87%
23,CN(C)CCCOc1ccc(CN2CCC(c3c[nH]c4ccc(NCC5CCCCC5)cc34)CC2)cc1 [TCMDC-140737],96.97%

row,Structure (SMILES),% Inhibition
1,Cc1cnc(NCCc2ccc(F)cc2)nc1N[C@@H](CC(C)C)C(=O)Nc1ccccc1 [TCMDC-134851],-15.21%
2,Cc1cccc2[nH]c(-c3cccc(-c4ccc(NC(=O)C(C)C(=O)NC(C)C)cc4)c3)nc12 (stereo not drawn) [TCMDC-132149],-14.66%
3,O=c1cc(NCCCNCc2scc3c(Cl)cc(C(F)(F)F)nc23)[nH]c2ccccc12 [TCMDC-141146],31.07%
4,CCNc1cc(C(=O)N[C@@H](Cc2ccccc2)[C@H](O)CNCc2cccc(-c3cncnc3)c2)cc(N2CCCC2=O)c1 [TCMDC-141687],18.59%
5,Cc1cc(=O)c(-c2ccc(OCCSc3ccc(C(F)(F)F)cn3)cc2)c(C)[nH]1 [TCMDC-135289],67.89%
6,O=C(Nc1cccc(-c2cccc(-c3nc4ccc(F)cc4[nH]3)c2)c1)c1csnn1 [TCMDC-136899],16.2%
7,Cc1cc2nc(-c3ccc(/C=C/C(=O)NCCCc4ccccc4)cc3)[nH]c2cc1C [TCMDC-140436],-5.063%
8,O=C(Nc1ccccc1Br)c1cn(-c2ccccc2)nc1-c1cccc([N+](=O)[O-])c1 [TCMDC-124624],18.14%
9,CC(=O)Nc1ccc(CCNC(C)Cc2ccc(C(=O)Nc3ccc(CC(C)NCCc4cccc(Cl)c4)cc3)cc2)cc1 (stereo not shown) [TCMDC-139828],108.3%
10,Cc1ccc(C(c2nnnn2C2CCCC2)N(Cc2ccco2)Cc2ccccc2Cl)cc1 (stereo not shown) [TCMDC-123569],15.39%
11,O=C(Nc1cccc2ccccc12)N1CCc2cc3nccc(N4CCN5CCC[C@H]5C4)c3cc21 [TCMDC-140051],-22.56%
12,O=C(/C=C/c1ccc(Cl)c(Cl)c1)NC1CCC(CN2CCC(c3c[nH]c4ccccc34)C(O)C2)CC1 (stereo not shown) [TCMDC-139645],-15.82%
13,O=C(OCc1ccccc1)N1CCc2c([nH]c3ccccc23)C1CCC(F)(F)F (stereo not shown) [TCMDC-134555],-59.21%
14,COc1ccccc1CNC(=O)c1nn(-c2ccc(Cl)cc2)c(=O)c2ccccc12 [TCMDC-125601],-3.161%
15,O=C(Nc1cccc(-c2cccc(-c3nc4ccc(C(F)(F)F)cc4[nH]3)c2)c1)c1cccnc1 [TCMDC-136925],-23.9%
16,O=C(NCCNc1ccnc(Nc2ccc(F)cc2)n1)Nc1ccc2c(c1)OCO2 [TCMDC-133641],-26.39%
17,COc1ccc2nccc([C@@H](O)CN3CCC(NC(=O)/C=C/c4ccc(Cl)c(C(F)(F)F)c4)CC3)c2c1 [TCMDC-141110],-13.82%
18,CC(=O)Nc1ccc(Nc2ncc([N+](=O)[O-])c(Nc3ccccc3C(N)=O)n2)cc1 [TCMDC-138731],-8.61%
19,Cc1cc(-c2ccc3c(c2)CCN(CCC2CCC(NC(=O)/C=C/c4ccc(F)cc4)CC2)CC3)on1 (stereo not shown) [TCMDC-139926],-90.16%
20,CC1(C)N=C(N)N=C(N)N1OCCc1ccccc1 [TCMDC-131597],-4.135%
21,CS(=O)(=O)Nc1ccc2[nH]cc(C3CCN(CC(O)C4CCN(C(=O)/C=C/c5ccc(Cl)c(Cl)c5)CC4)CC3)c2c1 (stereo not shown) [TCMDC-134176],30.58%
22,O=C(/C=C/c1ccccc1Cl)Nc1ccc(Br)c(OCCN2CCN(CCN3CCCC3)CC2)c1 [TCMDC-140961],38.25%
23,COc1ccc(C2N=C(N)N=C(N)N2OCc2ccccc2)cc1OC (stereo not drawn) [TCMDC-131345],5.736%

row,Structure (SMILES),% Inhibition
1,c1csc(-c2nc(NCC3CCCO3)ncc2-c2ccsc2)n1 (stereo not drawn) [TCMDC-125365],7.159%
2,CS(=O)(=O)c1cccc(-c2cnc(N)c3cc(-c4ccc(F)cc4)ccc23)c1 [TCMDC-134492],11.87%
3,COc1cccc(NC(=O)[C@H](C)n2c(=O)[nH]c3ccccc3c2=O)c1 [TCMDC-124998],68.49%
4,O=C(NCCCCN1CCC(c2ccc3c(c2OCCN2CCCC2)CCCC3)CC1)c1ccc(-c2ccc(C(F)(F)F)cc2)cc1 [TCMDC-138768],107.4%
5,COc1ccc(NC(=O)c2ccc(C=Cc3ccc(C(F)(F)F)cc3)cc2)cc1N1CCN(C)CC1 [TCMDC-138674],15.84%
6,O=C(O[C@H]1CN[C@H](C#Cc2cc3c(Nc4ccc(OCc5cccc(F)c5)c(Cl)c4)ncnc3s2)C1)N1CCCC1 [TCMDC-135291],-17.95%
7,Cc1ccc(O)c(Nc2c3c(c(C#N)c4nc5ccccc5n24)CCC3)c1 [TCMDC-124227],16.2%
8,Cc1cc(Nc2ccncc2)n2nc(C)c(-c3ccc(Cl)cc3)c2n1 [TCMDC-124478],102.4%
9,CC(=O)N1N=C(c2[nH]c3ccc(Br)cc3c2C)OC1c1ccccc1 (stereo not shown) [TCMDC-124752],9.307%
10,O=C(NCc1cccc(OC(F)(F)F)c1)c1cnc2c(c1)nc(-c1cnc(-c3ccccc3)[nH]1)n2CCc1cnc[nH]1 [TCMDC-139690],-64.98%
11,NC(N)=NN=Cc1cc([N+](=O)[O-])ccc1Sc1ccccc1CO [TCMDC-137883],34.86%
12,Cn1cnc(CCNC(=O)c2ccc(-c3cccc(-c4nc5cc(F)ccc5[nH]4)c3)cc2)c1 [TCMDC-132497],-1.156%
13,c1ccc(Oc2ccc(Nc3ccnc4cc(-c5ccc(CNCCN6CCOCC6)o5)ccc34)cc2)nc1 [TCMDC-138423],-53.28%
14,COc1ccc(Oc2cnc(N)nc2N)c(C(C)C)c1 [TCMDC-132471],-12.02%
15,Cc1cnccc1/C=C/c1cccc(OCCCN2CCc3ccc(S(C)(=O)=O)cc3CC2)c1 [TCMDC-135876],29.22%
16,C[C@H](NC(=O)C1CCCC1)C(=O)Nc1ccc(-c2ccc(-c3nc4ccc(C(F)(F)F)cc4[nH]3)cc2)cc1 [TCMDC-137052],-25.16%
17,CCCc1ccc(NC(=O)c2cccc(CN3CCCN(Cc4cccc(C#N)c4)CC3)c2)cc1 [TCMDC-135977],-19.91%
18,COCC(=O)N(Cc1ccccc1-c1cccc(CNCCc2ccccc2)c1)C1CCN(Cc2ccccc2)CC1 [TCMDC-140533],103.5%
19,O=C(O)C[C@H](NC(=O)CCCNC(=O)c1cccc(-c2ccc(Cl)c(Cl)c2)c1)C(=O)O [TCMDC-139508],11.45%
20,Clc1ccc(-c2[nH]c3ccccc3c2CN2CCC(N3CCCCC3)CC2)cc1 [TCMDC-141631],17.32%
21,O=C(Cn1c(CCc2cccc(F)c2F)nc(=O)c2ccccc21)N(CCCN1CCCCC1)Cc1ccc(-c2ccc(C(F)(F)F)cc2)cc1 [TCMDC-141053],101.4%
